For 46 compounds, nuclei count results are on record in the supplement of paper PMC8183993.

“And” between values parts separate entries of the source, which are not always exact repeats. Equal entries are not always repeated. Structures can show the parent of a compound that is named as a salt. ± gives the standard deviation of the averaged measurements. Whole data set: some 3,200 compounds, median “nuclei count (viability) relative to DMSO” near 99, cut for the lowest 2% near 16. Shown is part of a subset that was picked to be rich in the lowest values.

This experiment relates to U2OS. Briefly: nuclei count (viability) relative to DMSO (% of DMSO); higher = more viable cells. The settings on record: 10 µM; 24 h. The method, then: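 Primary image-based screen in U2OS cells: compounds at 10 uM for 24 h, then a 1 h o-propargyl-puromycin (OPP) pulse, click labelling, and high-throughput microscopy. Mean cytoplasmic OPP intensity and nuclei count were normalised to DMSO wells within each plate (DMSO = 100) and averaged over triplicate plates.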
In turn, `CCC(C)N(C)C(=O)c1cc2ccccc2c(-c2ccccc2Cl)n1` (stereo unspecified) had a nuclei count of 106.

The compound `COC(=O)c1c(-c2cc(OC)c(OC)c(OC)c2)c2ccnc(OCc3ncccn3)c2c(=O)n1Cc1ccnc(C)c1` [T 0156 hydrochloride] displayed a nuclei count of 107.

As for `COc1cc2c(Nc3ccc(NC(=O)c4ccccc4)cc3)ncnc2cc1OCCCN1CCOCC1`, the nuclei count is 49.8 and 53.3.

`COc1cc2nccc(Oc3ccc(NC(=O)C4(C(=O)Nc5ccc(F)cc5)CC4)cc3)c2cc1OC` [Cabozantinib malate] yielded a nuclei count of 59.

In turn, `COc1cc2c(Oc3ccc(NC(=O)C4(C(=O)Nc5ccc(F)cc5)CC4)cc3F)ccnc2cc1OCCCN1CCOCC1` had a nuclei count of 12.

`COc1cc2nccc(Oc3ccc(NC(=O)C4(C(=O)Nc5ccc(F)cc5)CC4)cc3)c2cc1OC` [XL-184 free base (Cabozantinib)] yielded a nuclei count of 51.5.

Regarding `O=C1c2c(O)cc(O)cc2OC(c2ccc(O)c(O)c2)C1O` (stereo unspecified) [Taxifolin (Dihydroquercetin)], the nuclei count is 90.7.

`O=C(O)c1ccc(O)c2ncccc12` returned a nuclei count of 99.5.

`COc1ccc([C@@H]2CNC(=O)C2)cc1OC1CCCC1` [(R)-(-)-Rolipram] returned a nuclei count of 96.2.

With `CC[N+](CC)(CC)CC(=O)Nc1c(C)cccc1C` [QX 314 chloride], the nuclei count amounted to 104.

In turn, `CC[N+](CC)(CC)CC(=O)Nc1c(C)cccc1C` [QX 314 bromide] displayed a nuclei count of 97.5.

With `CC[N+](CC)(CC)CC(=O)Nc1c(C)cccc1C` [QX-314 bromide], the nuclei count was 104.

The compound `COc1ccc(CN(CCN(C)C)c2ccccn2)cc1` [Pyrilamine maleate] returned a nuclei count of 102.

With `CCCCCCCCCCCCCCCC[N+](C)(C)CCN(Cc1ccc(OC)cc1)c1ncccn1` [Thonzonium bromide], the nuclei count came to 12.1.

Compound `COc1ccc(CN(CCN(C)C)c2ccccn2)cc1` [Mepyramine maleate] displayed a nuclei count of 104.

`CN(C)CCN(Cc1ccc(Cl)cc1)c1ccccn1` [Chloropyramine hydrochloride]: the nuclei count came to 105.

`CC(=O)O[C@@H]1C[C@H]2C(C)(C)C(=O)C=C[C@]2(C)[C@H]2CC[C@@]3(C)[C@H](c4ccoc4)OC(=O)[C@H]4O[C@]43[C@@]21C` [Gedunin]: the nuclei count came to 85.6.

Compound `COC1CCC(C(=O)c2ccc3nc4c(cc3c2)CCCO4)CC1` (stereo unspecified) registered a nuclei count of 96.5.

Turning to `CCn1cc(-c2cccc(C(F)(F)F)c2)c2sc(C(=N)NC3CCS(=O)(=O)CC3)cc2c1=O`, the nuclei count is 91.5.

`Cc1ccc(C(=O)N(CCCN)[C@@H](c2nc3cc(Cl)ccc3c(=O)n2Cc2ccccc2)C(C)C)cc1` yielded a nuclei count of 9.23.

The compound `Cc1ccc(C(=O)N(CCCN)[C@@H](c2oc3cc(Cl)ccc3c(=O)c2Cc2ccccc2)C(C)C)cc1` gave a nuclei count of 20.5.

`Fc1ccc(-c2nc3n(c2-c2ccncc2)CCS3)cc1` showed a nuclei count of 103.

For the compound `C[C@H]1C[C@H]2[C@@H]3CCC4=CC(=O)C=C[C@]4(C)[C@H]3C(=O)C[C@]2(C)[C@@]1(O)C(=O)CO` [Betapar (Meprednisone)], the nuclei count was found to be 107.

For the compound `C[C@H](CC[C@@H]1OC1(C)C)[C@H]1CC[C@H]2[C@@H]3CC=C4C[C@@H](O)CC[C@]4(C)[C@H]3CC[C@]12C` [24(S),25-Epoxycholesterol], the nuclei count is 107.

For the compound `Cc1c(NC(=O)OC[C@@H]2COCCN2)cn2ncnc(Nc3ccc4c(cnn4Cc4cccc(F)c4)c3)c12`, the nuclei count amounted to 100.

As to `CC1(C)C(=O)NC2=C1C(=O)C(=O)c1ccccc12`, the nuclei count was 40.5 and 19.2.

Consider `COc1ccc(NS(=O)(=O)c2sc3ccc(Cl)cc3c2C)cc1N1CCNCC1`, for which the nuclei count is 98.3.

`O=C(Nc1ccccc1)C12CC1C(=NO)c1ccccc1O2` (stereo unspecified): the nuclei count was 99.8.

On to `Cc1cc(-c2ccccc2)nnc1NCCN1CCOCC1` [Minaprine dihydrochloride], for which the nuclei count turned out to be 102.

Turning to `O=C1C(Cl)=C(NCCN2CCOCC2)C(=O)c2ncccc21`, the nuclei count was found to be 5.89.

Turning to `O=C(NCCN1CCOCC1)c1ccc(Cl)cc1` [Moclobemide], the nuclei count was 90.8.

`CCN(CC)c1ccc(/C=N/NC(=O)c2ccc(O)cc2)cc1` gave a nuclei count of 89.4.

As for `C[N+](C)(C)CC[N+]1(C)Cc2c(Cl)c(Cl)c(Cl)c(Cl)c2C1` [Chlorisondamine diiodide], the nuclei count turned out to be 90.8.

In turn, `O=C(O)[C@H]1O[C@@H](Oc2cc3oc(-c4ccccc4)cc(=O)c3c(O)c2O)[C@H](O)[C@@H](O)[C@@H]1O` [Baicalin] registered a nuclei count of 101.

`c1cc2c3c(c1)c1c(n3CCNC2)CCCC1` [WAY 629 hydrochloride] came in with a nuclei count of 94.2.

For `Cc1cc(O)c2c(c1)C(=O)c1cccc(O)c1C2=O` [Chrysophanic acid (Chrysophanol)], the nuclei count came out at 92.5 ± 11.

`CCN(CC)Cc1ccc2cc(COC(=O)Nc3ccc(C(=O)NO)cc3)ccc2c1` [ITF2357 (Givinostat)] yielded a nuclei count of 14.7.

On to `COc1ccc(Cn2ccc3ccc(C(=O)NO)cc32)cc1`, for which the nuclei count came out at 101.

Turning to `CC(C)[C@H](C(=O)Nc1ccc(C(=O)NO)cc1)c1ccccc1`, the nuclei count worked out at 29.3.

Compound `Nc1ncnc2c1ncn2[C@@H]1O[C@H](COP(=O)(O)OP(=O)(O)OP(=O)(O)O)[C@@H](O)[C@H]1O` [ATP (Adenosine-Triphosphate)] came in with a nuclei count of 106.

`CCN(CC)CCNC(=O)c1c(C)[nH]c(/C=C2\C(=O)Nc3ccc(Cl)cc32)c1C` gave a nuclei count of 79.9.

As for `CCCS(=O)(=O)c1nc(NC2CC2)cc(-c2ccc3c(ccn3C3CC(C)(C)NC(C)(C)C3)c2)n1`, the nuclei count was found to be 8.4.

On to `O=C(NC[C@H](O)CN1CCc2ccccc2C1)c1ccnc(NC2CCC2)c1`, for which the nuclei count worked out at 102.

Regarding `Cc1ccc(/C=C2\CNC/C(=C\c3ccc(C)cc3)C2=O)cc1`, the nuclei count amounted to 7.58.

Consider `CC1(C)[C@@H](O[C@H]2O[C@H](C(=O)O)[C@@H](O)[C@H](O)[C@H]2O[C@@H]2O[C@H](C(=O)O)[C@@H](O)[C@H](O)[C@H]2O)CC[C@]2(C)[C@H]3C(=O)C=C4[C@@H]5C[C@@](C)(C(=O)O)CC[C@]5(C)CC[C@@]4(C)[C@]3(C)CC[C@@H]12` [Glycyrrhizic acid], for which the nuclei count is 101.

In the case of `CC1(C)[C@@H](O[C@H]2O[C@H](C(=O)O)[C@@H](O)[C@H](O)[C@H]2O[C@@H]2O[C@H](C(=O)O)[C@@H](O)[C@H](O)[C@H]2O)CC[C@]2(C)[C@H]3C(=O)C=C4[C@@H]5C[C@@](C)(C(=O)O)CC[C@]5(C)CC[C@@]4(C)[C@]3(C)CC[C@@H]12` [Ammonium Glycyrrhizinate (AMGZ)], the nuclei count stood at 101.
